High-throughput results as filed in PubChem.
A selection: hits, their analogues and other compounds. The true share with any hit is near 3.1%.
Neddyl block: cullin neddylation inhibition; AID 651699; 360,000 compounds, 0.58% hits; TR-FRET cullin neddylation, biochemical; calls only at 25 µM; P61081+Q13564; in the data active = inhibition above about 36%
Rin1-Abl PPI inh: blocks binding of human Rin1 to Abl; P00519+Q13671; TR-FRET Rin1/Abl binding, biochemical; inhibition, % at 7.35 µM; 360,000 compounds, 0.4% hits; in the data active = inhibition above about 5%, passing the limit was not always enough
MBD2 inh: blocks human MBD2 binding to methylated DNA; TR-FRET, MBD2 binding to methylated oligonucleotide; inhibition, % at 4.4 µM; 370,000 compounds, 0.31% hits; AID 686964; in the data active = inhibition above about 13%
Target sequence (Q9UBB5 whole entry, looked up): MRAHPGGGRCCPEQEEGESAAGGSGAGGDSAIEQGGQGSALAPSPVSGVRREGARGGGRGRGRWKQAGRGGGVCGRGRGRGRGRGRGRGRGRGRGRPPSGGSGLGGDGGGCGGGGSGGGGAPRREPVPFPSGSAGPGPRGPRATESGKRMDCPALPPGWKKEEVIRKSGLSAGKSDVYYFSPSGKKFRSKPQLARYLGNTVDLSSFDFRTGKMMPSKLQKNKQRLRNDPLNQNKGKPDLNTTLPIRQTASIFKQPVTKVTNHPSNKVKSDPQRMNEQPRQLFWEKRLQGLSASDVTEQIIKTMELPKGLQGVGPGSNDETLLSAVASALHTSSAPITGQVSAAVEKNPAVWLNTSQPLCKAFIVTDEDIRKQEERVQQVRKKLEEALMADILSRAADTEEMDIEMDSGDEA
LEDGF integ inh: blocks HIV-1 LEDGF/p75-dependent DNA integration; TR-FRET IN-LEDGF/p75 DNA integration, Eu/Cy5; inhibition, % at 3.7 µM; 370,000 compounds, 0.64% hits;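 active = inhibition above the screen-wide mean plus 3 SD, cut at about 13% in these data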;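 also: signal is the Cy5 over europium emission ratio at 671 and 618 nm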
UHRF1 binding: UHRF1 methyl-DNA binding inhibition | Q96T88 | inhibition, % at 4.4 µM | UHRF1 binding to methylated oligo, TR-FRET | 370,000 compounds, 0.75% hits | AID 687016; in the data active = inhibition above about 21%;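 also: UHRF1 SRA domain binding a hemimethylated CpG hairpin DNA probe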
proKLK7 act: activators of human kallikrein-7 zymogen; purified proKLK7, EDANS-DABCYL substrate fluorescence; 100% is mature enzyme control, 0% vehicle; 370,000 compounds, 0.9% hits; activation, % at 7 µM; P49862;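 active = activation above the mean of all tested compounds plus 3 SD, computed per campaign excluding outliers beyond control limits, cut at about 13% in these data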
Target sequence (P49862 whole entry, looked up): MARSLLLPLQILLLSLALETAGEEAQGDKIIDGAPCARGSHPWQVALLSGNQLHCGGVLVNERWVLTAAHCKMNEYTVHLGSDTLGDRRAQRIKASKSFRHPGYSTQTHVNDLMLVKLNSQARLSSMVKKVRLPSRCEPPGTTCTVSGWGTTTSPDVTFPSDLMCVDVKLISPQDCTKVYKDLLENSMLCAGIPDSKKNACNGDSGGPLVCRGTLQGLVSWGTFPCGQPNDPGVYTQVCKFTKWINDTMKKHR
KLK7 act conf: confirmation of human kallikrein-7 zymogen activators; shares compounds with proKLK7 act; purified proKLK7, EDANS-DABCYL substrate fluorescence; scaled: vehicle 0, mature enzyme 100; activation, % at 7 µM; 3,200 compounds, 68% hits; AID 686949;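 active = activation, as change over the incubation, above the mean of all tested compounds plus 3 SD, cut at about 13% in these data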
EDANS-DABCYL int: counter-screen for kallikrein-7 activators: EDANS-DABCYL optical interference | 3,200 compounds, 80% hits | activation, % at 7 µM | shares compounds with proKLK7 act | EDANS-DABCYL substrate fluorescence interference, no enzyme, 4 h; solvent 0%, active enzyme control 100%;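 active = activation above the all-compound mean plus 3 SD, ignoring values outside control-based bounds, cut at about 4.8% in these data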;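 also: value is the 4 h activation minus the activation read at time zero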
K7 EDANS ctr: optically interferes with EDANS-DABCYL fluorescence, kallikrein-7 activator counter-screen | shares compounds with proKLK7 act | EDANS-DABCYL peptide fluorescence interference, no enzyme | EC50, µM | 250 compounds, 20% hits | AID 720493;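 active = compounds that raise the fluorescence signal in this interference counterscreen, with EC50 at or below 10 µM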;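 also: intact quenched peptide substrate alone read at 355 nm excitation and 520 nm emission; signal is fluorescence gain from T0 to T4 after four hours at room temperature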
Of the large screens only hits and unclear results are named; the others gave an inactive call (follow-up assays come after a bar, where shown).

OC[C@H]1CC[C@@H]2O[C@H](CCc3ccc(-c4ccc(F)cc4)cc3)[C@H](n3cc(C4CC4)nn3)C[C@@H]2O1	none (no result: Neddyl block, Rin1-Abl PPI inh)
CCn1nc(NC(=O)c2cccs2)c2cc3ccccc3nc21	none (not shown: Neddyl block)
CC(C)NC(=O)c1cc2c(=O)n3ccccc3nc2s1	proKLK7 act 76 | KLK7 act conf 75 | EDANS-DABCYL int 81
Cc1[nH]nc2c1C(c1ccc(F)cc1)C1=C(CC(C)(C)CC1=O)N2 (configuration not stated)	proKLK7 act 14 (not shown: Neddyl block) | KLK7 act conf inactive | EDANS-DABCYL int 12
COCC(=O)Nc1nc(-c2ccc(C)cc2)c(C)s1	none
Cc1ccc(-c2cc(C(=O)NCC3(N(C)C)CCCCC3)c3ccccc3n2)o1	proKLK7 act 72.5 (not shown: Neddyl block) | KLK7 act conf 20.7 | EDANS-DABCYL int 46.2
CCC(=C(c1ccc(OC)cc1)c1ccc(OC)cc1)c1cn(CC(O)CN2CCN(C)CC2)c2ccccc12 (configuration not stated)	none
CCOC(=O)CC[C@@H]1CC[C@]2(CCCN(C(=O)C3CCCCC3)C2)O1	none (no result: Neddyl block, Rin1-Abl PPI inh)
Cc1cc(NC(=O)COC(=O)CSc2nc3cc(Cl)ccc3n2Cc2ccccc2)no1	proKLK7 act 13 | KLK7 act conf inactive | EDANS-DABCYL int inactive
COC(=O)C1=CN(c2ccc(OC)cc2OC)C(N)=C(C#N)C1c1ccccc1F (configuration not stated)	proKLK7 act 114 (not shown: Neddyl block, Rin1-Abl PPI inh) | KLK7 act conf 19 | EDANS-DABCYL int 41
CCCCNC(=O)c1cc2c(=O)n3cccc(C)c3nc2n(CCN2CCOCC2)c1=N	proKLK7 act 16.1 (not shown: Neddyl block) | KLK7 act conf inactive | EDANS-DABCYL int 10.2
O=C(CSc1ccc(Cl)cc1)Nc1cccc(NC(=O)c2ccco2)c1	none
COc1ccc(C(=O)Nc2ccccc2C(N)=O)cc1	none
Cc1cc(C)c(S(=O)(=O)N2CCCC(C(=O)N3CCCC3)C2)c(C)c1 (configuration not stated)	none
Cc1cc(NC(=O)c2ccc3sc([C@@H]4O[C@H](CO)[C@H](O)[C@H](O)[C@H]4O)nc3c2)n(C)n1	none
CC1CN(Cc2cc(=O)oc3cc(O)c(Cl)cc23)CC(C)O1 (configuration not stated)	proKLK7 act 87 (not shown: Neddyl block) | KLK7 act conf 73 | EDANS-DABCYL int 70
CC(=O)Nc1cccc(NC(=O)CSc2ncc(C(=O)Nc3ccccc3)c(=O)n2C)c1	proKLK7 act 100 | KLK7 act conf inactive | EDANS-DABCYL int 13
COc1cc2cc(C(N)=O)c(N)nc2cc1OC	proKLK7 act 73 (not shown: Neddyl block) | KLK7 act conf 65 | EDANS-DABCYL int 69
Cc1[nH]c2ccccc2c1/C=N/Nc1ccccn1	none (no result: Neddyl block, Rin1-Abl PPI inh)
CCC1CCc2c(sc(N)c2C(N)=O)C1 (configuration not stated)	none
COc1ccc2sc(C)cc(=O)c2c1	proKLK7 act 51 (not shown: Neddyl block) | KLK7 act conf 37 | EDANS-DABCYL int 43
COc1ccc(OC)c2c(N3CC(C)OC(C)C3)cc(C(F)(F)F)nc12 (configuration not stated)	proKLK7 act 15 (not shown: Neddyl block) | KLK7 act conf 13 | EDANS-DABCYL int 12
NC(=O)c1ncc(C(F)(F)F)cc1Oc1cccnc1	none
COc1cc2cc(C(=O)NCCc3c[nH]c4ccccc34)c(N)nc2cc1OC	none (no result: Rin1-Abl PPI inh)
COc1ccc(CC(=O)OCC(=O)NC2CCCC(C)C2C)cc1OC (configuration not stated)	none
Cc1[nH]ccc2cc3nc4ccccc4c3cc12	none (not shown: Neddyl block)
COc1ccc2oc(C(=O)Nc3nccs3)c(C)c2c1	none
CCCCOc1cccc(C(=O)N(Cc2ccco2)C2CCS(=O)(=O)C2)c1 (configuration not stated)	none
O=C(NCC(O)c1ccc([N+](=O)[O-])cc1)c1cccc(S(=O)(=O)N2CCCC2)c1 (configuration not stated)	none
CCC1=C(CC2NCCc3ccccc32)CC2c3cc(OC)c(OC)cc3CCN2C1 (configuration not stated)	proKLK7 act 19 | KLK7 act conf inactive | EDANS-DABCYL int inactive
C/C(=C\C(=S)Nc1ccccc1)Nc1ccc2ccccc2c1	none
COc1ccc(/C=N/NC(=O)CCCCCNC(=O)c2ccccc2)cc1	none
CC(=O)Oc1ccc2cc(-c3nc4ccccc4n3C)c(=O)oc2c1	proKLK7 act 39 | KLK7 act conf 76 | EDANS-DABCYL int 80
O=C(CSc1nnc(-c2cccnc2)n1-c1ccccc1)Nc1ccccc1	none
Cn1c(C(=O)N2COCC2(C)C)cc2c(=O)n3ccccc3nc21	proKLK7 act 48 (not shown: Neddyl block) | KLK7 act conf 74 | EDANS-DABCYL int 70
O=c1c2ccccc2c(C=NC2CCS(=O)(=O)C2)c(O)n1-c1ccccc1 (configuration not stated)	proKLK7 act 14 | KLK7 act conf 15 | EDANS-DABCYL int 16
CN(C)NC(=S)Nc1ccc2nc(-c3ccccn3)c(-c3ccccn3)nc2c1	none
CCc1cc2c(CN3CCN(CCO)CC3)cc(=O)oc2cc1O	proKLK7 act 49 (not shown: Neddyl block) | KLK7 act conf 57 | EDANS-DABCYL int 67
